The record followed here is PubChem BioAssay (NCATS).

Values joined by “and” are separate entries in the source; they are usually repeats but may differ in a detail not shown here. Equal values may be shown once. Results filed as inconclusive are left out. More than one record can exist for a structure, and the calls need not agree. Active and inactive are the calls of the source. The call rests on the fitted dose curve.
Potency means the concentration at half of the fitted maximal effect.

Sequence of Cytochrome P450 1A2 (Homo sapiens) (P05177 whole entry, looked up): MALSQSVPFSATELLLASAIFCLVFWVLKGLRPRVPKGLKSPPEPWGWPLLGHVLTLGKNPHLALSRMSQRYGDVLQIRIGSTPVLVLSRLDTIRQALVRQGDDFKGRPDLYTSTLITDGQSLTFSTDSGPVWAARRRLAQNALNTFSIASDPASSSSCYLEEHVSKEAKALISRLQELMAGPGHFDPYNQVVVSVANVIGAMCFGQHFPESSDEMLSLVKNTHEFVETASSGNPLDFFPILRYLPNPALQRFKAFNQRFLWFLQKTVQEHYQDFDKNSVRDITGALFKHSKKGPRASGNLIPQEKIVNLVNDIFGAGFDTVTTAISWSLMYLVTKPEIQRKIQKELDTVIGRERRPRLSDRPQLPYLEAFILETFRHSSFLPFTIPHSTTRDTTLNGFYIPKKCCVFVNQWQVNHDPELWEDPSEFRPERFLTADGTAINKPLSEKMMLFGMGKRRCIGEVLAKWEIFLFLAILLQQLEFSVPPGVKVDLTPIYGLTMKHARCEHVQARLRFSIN

The experiment concerns the target Cytochrome P450 1A2 (Homo sapiens) (UniProt P05177). The experiment is described as follows: p450-cyp1a2 (AID 410).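 On activity change, negative = inhibition: -100% = full effect of reference inhibitor.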 To be noted: recombinant CYP1A2, luciferin-ME demethylation, luminescence; series mostly up to 57 µM; activity change, negative = inhibition: at the top concentration. The method in brief:
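20nM CYP1A2 with 100uM Luciferin-ME (at Km) in 100mM KPO4; compound preincubated 10 min, NADPH regeneration added, 60 min at room temperature. Luciferin quantified by luminescence after detection reagent; normalized to 57 uM furafylline.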
For `CN1CCN(c2nc3cc(C(F)(F)F)ccc3n3cccc23)CC1`, the Potency was 200 nM (active) and 39.8 nM (active).

As to `O=C(O)C1=CCCNC1`, the Potency entry is “inactive”.

Turning to `O=S(=O)(c1cccc2c(Cl)cccc12)N1CCCNCC1`, the Potency is 15.8 µM (active).

In the case of `CNc1cc(NS(=O)(=O)c2ccc(N)cc2)nc(NC)n1`, the “activity change, negative = inhibition” value is -10.1% (inactive).

On to `CNC(=O)c1cc2c(cn1)[nH]c1ccccc12`, for which the Potency was 794 nM (active) and 50.1 nM (active).

For `CC(C)(CO)Cc1cc(C(C)(C)C)c(O)c(C(C)(C)C)c1`, the Potency is 31.6 µM (active) and 25.1 µM (active).

`N=C(N)c1ccc(N)cc1`: the “activity change, negative = inhibition” value is 6.4% (inactive).

`NC(=Nc1ccccc1)NC(=O)c1nc(Cl)c(N)nc1N`: the Potency was 12.6 µM (active).

Consider `NCCCCN`, for which the “activity change, negative = inhibition” value was -17% (inactive).

In the case of `N=C(N)c1ccccc1`, the “activity change, negative = inhibition” value is -7.5% (inactive).

With `N=C(N)SCCc1cnc[nH]1`, the Potency result is “inactive”.

For `COc1ccccc1N1CCN(CCCCNC(=O)c2ccc3ccccc3c2)CC1`, the Potency is 20 µM (active) and inactive.

Turning to `CCN(c1nc(N)c(C(=O)N=C(N)N)nc1Cl)C(C)C`, the Potency was 2 µM (active).

Turning to `COc1cc(CC(=O)O)ccc1O`, the “activity change, negative = inhibition” value is 0.6% (inactive).

Regarding `C#CCn1c(=O)c2c(ncn2C)n(C)c1=O`, the “activity change, negative = inhibition” value is -16.3% (inactive).

Turning to `Nc1ncnc2c1ncn2C1CCCC1`, the Potency is 20 µM (active).

As for `Cn1ccnc1`, the “activity change, negative = inhibition” value is 4.4% (inactive).

Regarding `Cn1c(=O)c2[nH]c(C3CCCC3)nc2n(C)c1=O`, the Potency was 12.6 µM (active).

Take `O=[N+]([O-])c1cccc2c(Br)[nH]nc12`: the Potency is 794 nM (active) and 126 nM (active).

For the molecule `CC(N)=O`, the “activity change, negative = inhibition” value was -4.8% (inactive).

On to `COc1ccc2c(c1)c(CC(=O)O)c(C)n2Cc1ccc(Cl)cc1`, for which the Potency was 31.6 µM (active).
